Bioassay records (PubChem)
SENP8 block-1: inhibitors of human SENP8 protease. Q96LD8. purified SENP8, Z-RLRGG-aminoluciferin cleavage, luminescence. inhibition, % at 10 µM. 330,000 tested, 1.2% active. AID 2540; in the data active = inhibition above about 50%
SENP6 block: SENP6 protease inhibition | AID 2599 | Recombinant SENP6 catalytic domain, aminoluciferin luminescence | inhibition, % at 10 µM | 330,000 tested, 1.8% active | Q9GZR1;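 active = inhibition above about 50% at the single tested dose, limit read from the data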;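 also: plate controls were DMSO wells with enzyme for no effect and DMSO wells lacking enzyme for full effect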
SENP8 block-2: inhibitors of human SENP8 protease; recombinant SENP8, Nedd8 substrate fluorescence; inhibition, % at 20 µM; AID 602440; 360,000 tested, 0.64% active; Q96LD8; in the data active = inhibition mostly above about 40%, no sharp cut-off; inactive = mostly below about 27%
SENP7 inh: SENP7 protease inhibition; Q9BQF6; 330,000 tested, 1.5% active; recombinant SENP7, Z-RLRGG-aminoluciferin luminescence, 40 min; inhibition, % at 5 µM;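 active = inhibition above about 50% at the single test dose, limit read from the data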;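 also: plate controls were DMSO with enzyme for no effect and no enzyme buffer wells for full effect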
HSP90 inh: inhibitors of HSP90 luciferase refolding in rabbit reticulocyte lysate. 290,000 tested, 0.91% active. luciferase refolding luminescence, 3 h. AID 1789. inhibition, % at 5.6 µM;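 active = inhibition above the screen-wide mean plus 3 SD, computed separately per campaign, cut at about 16% in these data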;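 also: 0% = DMSO wells and 100% = 60 µM geldanamycin wells; inhibitors lower the luminescence because luciferase stays unfolded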
HSP90 confirm: HSP90 inhibition, confirmation assay; shares compounds with HSP90 inh; inhibition, % at 5.9 µM; 2,300 tested, 64% active; rabbit reticulocyte lysate, luciferase refolding luminescence, 3 h; AID 1846; in the data active = inhibition above about 18%;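 also: 0% = vehicle wells and 100% = reference inhibitor wells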
luciferase ctr: firefly luciferase inhibition, HSP90 counter-screen. shares compounds with HSP90 inh. purified native firefly luciferase, luminescence. inhibition, % at 5.9 µM. 2,300 tested, 48% active. AID 1847;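 active = inhibition above the mean inhibition of all tested sample wells plus 3 SD, cut at about 10% in these data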;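 also: 0% = DMSO with luciferase and 100% = wells lacking luciferase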
Target sequence (P08659 whole entry, looked up): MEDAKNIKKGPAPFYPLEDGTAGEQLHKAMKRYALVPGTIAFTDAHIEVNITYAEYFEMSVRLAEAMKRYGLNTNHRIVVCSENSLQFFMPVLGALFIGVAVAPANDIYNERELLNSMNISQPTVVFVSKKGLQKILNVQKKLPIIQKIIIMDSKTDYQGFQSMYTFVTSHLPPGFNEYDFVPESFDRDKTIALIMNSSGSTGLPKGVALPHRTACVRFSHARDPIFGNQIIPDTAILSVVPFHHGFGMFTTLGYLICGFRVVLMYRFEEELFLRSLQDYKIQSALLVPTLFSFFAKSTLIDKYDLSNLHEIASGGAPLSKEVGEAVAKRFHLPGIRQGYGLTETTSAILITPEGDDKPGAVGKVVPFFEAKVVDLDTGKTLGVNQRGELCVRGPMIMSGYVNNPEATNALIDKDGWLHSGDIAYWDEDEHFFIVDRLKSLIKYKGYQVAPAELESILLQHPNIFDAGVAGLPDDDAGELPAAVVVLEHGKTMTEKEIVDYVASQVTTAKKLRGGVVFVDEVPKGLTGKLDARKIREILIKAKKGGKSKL
Starred values were filed as active, the others as inactive. Sampled rows, rich in hits. Any-hit rate of the full collection: about 2.8%.

For O=c1cc(-c2ccc(O)c(O)c2)oc2cc(O)cc(O)c12 the results were SENP8 block-1 13, SENP6 block 6, SENP8 block-2 32 and SENP7 inh -7.
`CC(NC(=O)C(=O)N1CCCCC1)C(c1cccs1)N1CCN(Cc2ccccc2)CC1` (stereo unspecified) gave SENP8 block-1 -13, SENP6 block -3, SENP8 block-2 19, SENP7 inh 2 and HSP90 inh -3.
`COc1cc(-c2nc(-c3ccccc3)c(-c3cc([N+](=O)[O-])ccc3C)[nH]2)cc(OC)c1OC` gave SENP8 block-1 4, SENP6 block 10, SENP8 block-2 -18, SENP7 inh 3 and HSP90 inh 3.
Screening Cc1ccc(CN2CCN(C(=O)CCN3C(=O)c4ccccc4C3=O)CC2)cc1 returned SENP8 block-1 -4, SENP6 block -6, SENP8 block-2 20, SENP7 inh -8 and HSP90 inh -2.
For CCOC(=O)c1[nH]cc(-c2ccccc2)c1N1CCOCC1 the results were SENP8 block-1 -1, SENP6 block -16, SENP8 block-2 21, SENP7 inh 4, HSP90 inh 18*, HSP90 confirm 0 and luciferase ctr -2.
O=C(NNC(=S)Nc1ccc(Br)cc1)c1cccnc1 was read as SENP8 block-1 0, SENP6 block -10, SENP8 block-2 12, SENP7 inh 4 and HSP90 inh 1.
Screening COCc1nc(-c2ccc(-c3ccccc3)nc2OC)no1 returned SENP8 block-1 1, SENP6 block -7, SENP8 block-2 -46, SENP7 inh -1 and HSP90 inh -3.
`N/C(=N\N=C/c1ccc(Br)cc1)N/N=C\c1ccc(Br)cc1` gave SENP8 block-1 -2, SENP6 block 8, SENP8 block-2 -172, SENP7 inh 2 and HSP90 inh 0.
`Cc1cc(C(=O)Cn2nnc3ccccc3c2=O)c(C)n1-c1ccccc1F` gave SENP8 block-1 4, SENP6 block 15, SENP8 block-2 22, SENP7 inh 4, HSP90 inh 62*, HSP90 confirm 70* and luciferase ctr 54*.
Screening COc1ccc(/C(C)=N/NC(=O)Cn2nc([N+](=O)[O-])cc2C)cc1 returned SENP8 block-1 -7, SENP6 block -9, SENP8 block-2 7, SENP7 inh 12, HSP90 inh 30*, HSP90 confirm -1 and luciferase ctr -7.
For Cc1ccc(-c2onc3ccc(C(=O)/C=C/N(C)C)cc23)cc1 the results were SENP8 block-1 6, SENP6 block 7, SENP8 block-2 -21, SENP7 inh -3, HSP90 inh 61*, HSP90 confirm -9 and luciferase ctr -21.
`Cc1cc2nn(-c3cccc4ccccc34)nc2cc1NC(=O)c1cccs1` gave SENP8 block-1 5, SENP6 block 7, SENP8 block-2 -286, SENP7 inh 7 and HSP90 inh -1.
Cc1ccc(C)c(Cn2nnc3c(=O)[nH]c(C4CCN(S(=O)(=O)c5ccc(S(=O)(=O)N(C)C)cc5)CC4)nc32)c1 was read as SENP8 block-1 3, SENP6 block -6, SENP8 block-2 14, SENP7 inh 7, HSP90 inh 22*, HSP90 confirm 19* and luciferase ctr -2.
C=CCc1cccc(C=Nc2cc(Br)ccc2O)c1O was read as SENP8 block-1 -6, SENP6 block 4, SENP8 block-2 5, SENP7 inh -9, HSP90 inh 44*, HSP90 confirm 80* and luciferase ctr -8.
Screening O=S(=O)(c1ccc(Oc2ccc(-c3nnco3)cc2)nc1)N1CCC(Cc2ccccc2)CC1 returned SENP8 block-1 -3, SENP6 block -19, SENP8 block-2 16, SENP7 inh -4 and HSP90 inh 2.
O=C(/C=C/c1ccco1)Nc1ccc2c(c1)OCCO2 was read as SENP8 block-1 38, SENP6 block -14, SENP8 block-2 24, SENP7 inh 41 and HSP90 inh 14.
`CCOC(=O)c1c(C)oc2c1c(C=NCC1CCCO1)c(O)c1ccccc12` (stereo unspecified) gave SENP8 block-2 19, HSP90 inh 19*, HSP90 confirm 2 and luciferase ctr -11.
Screening COc1ccccc1C#Cc1ccc2c(=O)c3ccccc3n(C)c2c1 returned SENP8 block-1 -4, SENP6 block 7, SENP8 block-2 inactive, SENP7 inh -12, HSP90 inh 24*, HSP90 confirm 6 and luciferase ctr -11.
